Results published in PubChem BioAssay (NCATS).
Results filed as inconclusive are left out. Active and inactive are the calls of the source. Calls follow the shape of the dose curve; as a rule, active = well fitted activation curve with a large enough effect; inconclusive = small, poorly fitted or top-dose-only effect; inactive = no such curve, though single readings can be large or run the other way.

The compounds below were run against Rap guanine nucleotide exchange factor 4 (Homo sapiens) (UniProt Q8WZA2) (assay: Confirmatory qHTS for agonist of cAMP-regulated guanine nucleotide exchange factor 4 (EPAC2) (AID 1645884;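 also: nucleotide exchange releases bodipy-GDP from Rap1 and this lowers its fluorescence; nearly all actives have a fitted effect of over 65% in size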)). Details: EPAC2 GEF activity, Rap1B-BODIPY-GDP fluorescence; series mostly up to 154 µM; activation: at the top concentration.
Chain of Rap guanine nucleotide exchange factor 4 (Homo sapiens) (Q8WZA2 whole entry, looked up): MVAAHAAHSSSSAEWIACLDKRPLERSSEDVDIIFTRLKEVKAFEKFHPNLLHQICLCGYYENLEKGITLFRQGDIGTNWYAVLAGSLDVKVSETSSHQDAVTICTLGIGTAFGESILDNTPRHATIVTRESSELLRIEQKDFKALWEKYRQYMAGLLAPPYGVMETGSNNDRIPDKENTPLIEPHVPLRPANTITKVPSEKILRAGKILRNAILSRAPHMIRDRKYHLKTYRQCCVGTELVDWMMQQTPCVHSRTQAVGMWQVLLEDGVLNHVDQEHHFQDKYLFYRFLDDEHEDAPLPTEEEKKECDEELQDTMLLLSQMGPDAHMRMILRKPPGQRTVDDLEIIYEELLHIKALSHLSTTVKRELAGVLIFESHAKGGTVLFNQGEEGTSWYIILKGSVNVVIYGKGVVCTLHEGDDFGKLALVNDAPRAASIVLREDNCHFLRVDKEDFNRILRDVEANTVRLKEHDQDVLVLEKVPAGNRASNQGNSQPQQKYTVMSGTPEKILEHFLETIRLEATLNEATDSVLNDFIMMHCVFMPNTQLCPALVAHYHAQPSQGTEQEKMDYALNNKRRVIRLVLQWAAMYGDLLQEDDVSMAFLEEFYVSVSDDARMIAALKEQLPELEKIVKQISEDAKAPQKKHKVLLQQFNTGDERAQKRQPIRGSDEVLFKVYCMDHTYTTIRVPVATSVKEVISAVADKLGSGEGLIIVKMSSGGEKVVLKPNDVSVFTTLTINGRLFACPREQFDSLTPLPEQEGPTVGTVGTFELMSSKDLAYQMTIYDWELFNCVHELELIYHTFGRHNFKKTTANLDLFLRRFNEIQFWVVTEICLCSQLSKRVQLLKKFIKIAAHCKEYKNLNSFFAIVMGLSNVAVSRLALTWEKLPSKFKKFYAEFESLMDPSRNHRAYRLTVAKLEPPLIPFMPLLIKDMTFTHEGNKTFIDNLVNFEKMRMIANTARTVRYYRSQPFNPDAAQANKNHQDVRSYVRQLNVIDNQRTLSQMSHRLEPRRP
% is scaled to controls: 0 for no effect and ±100 for the full control effect; potency is read from the fitted curve at half-maximal effect.

Structure (SMILES)	activation	Potency
COc1cc2ccccc2cc1C(=O)NC(=S)Nc1cccc(C(=O)O)c1	3.08% [at 17.1 µM, percent relative to cAMP agonist control] (inactive)	
NC(N)=N/N=C/c1ccc(OCc2ccc(Cl)cc2Cl)cc1	3.24% [at 17.1 µM, percent relative to cAMP agonist control] (inactive)	
COc1ccc(CN(Cc2ccco2)C(=O)c2ccccc2F)cc1	-4.8% [at 83.8 µM, percent relative to cAMP agonist control] (inactive)	
CCOC(=O)[C@H]1[C@H]2COc3ccc(C)cc3[C@@H]2N2C(=O)c3ccc(C)cc3NC(=O)[C@@]12C		112 µM (active)
CCOC(=O)c1cc(-c2ccc(/C=C3/C(=O)N(c4ccc(C(=O)O)cc4)N=C3C)o2)ccc1Cl	0% (inactive)	
O=C(N/N=C/c1ccc(O)c(O)c1)C1c2ccccc2Oc2ccccc21	23.9% (inactive)	
O=C1N(Cc2ccccc2Cl)c2ccccc2C1(O)c1c[nH]c2ccccc12 (stereo unspecified)	4.76% [at 83.8 µM, percent relative to cAMP agonist control] (inactive)	
COc1ccc(CCn2c(O)cc3nn(-c4nc5ccccc5s4)c(=O)c-3c2C)cc1	0% (inactive)	
CCOc1ccc(/C=C2\SC(=S)N(NS(=O)(=O)c3ccccc3)C2=O)cc1OC		112 µM (active)
Cn1c(SCC(=O)Nc2cccc(C(=O)O)c2)nnc1-c1cc2cc(Br)ccc2o1	-4.14% (inactive)	
Oc1ccccc1N=Cc1c(O)ccc2ccccc12	0% [at 17.1 µM, percent relative to cAMP agonist control] (inactive)	
Cc1cc(Br)cn2c(Cc3ccsc3)c(-c3ccco3)nc12	5.83% [at 17.1 µM, percent relative to cAMP agonist control] (inactive)	
CCc1ccc(N=C2NC(=O)/C(=C/c3ccc(OCC(=O)O)c(OC)c3)S2)cc1	3.81% (inactive)	
CC1(C)CC2CC(C)(CN2C(=O)c2cc(-c3ccccc3O)on2)C1 (stereo unspecified)	10.5% [at 17.1 µM, percent relative to cAMP agonist control] (inactive)	
Oc1ccc(NCc2cccc(OCc3ccc(F)cc3)c2)cc1	10.4% [at 17.1 µM, percent relative to cAMP agonist control] (inactive)	
O=C(O)c1ccc(Nc2nc(-c3cc4ccccc4oc3=O)cs2)cc1O	8.3% (inactive)	

Structure (SMILES)	activation	Potency
CCc1ccc(N=C2NC(=O)/C(=C/c3ccc(OCC(=O)O)cc3)S2)cc1	8.62% [at 17.1 µM, percent relative to cAMP agonist control] (inactive)	
O=[N+]([O-])c1ccc(NS(=O)(=O)c2ccccc2)c(Cl)c1	-11.9% (inactive)	
CCOc1cc(/C=C2\SC(=Nc3ccc(CC)cc3)NC2=O)ccc1OCC(=O)O	-31.7% (inactive)	
COc1ccc(C(=O)NCCn2cc(SCC(=O)NCCc3ccc(OC)c(OC)c3)c3ccccc32)cc1	2.02% [at 83.8 µM, percent relative to cAMP agonist control] (inactive)	
Cc1nc2c3cc(F)ccc3n(Cc3ccccc3F)c2s1	1.97% [at 17.1 µM, percent relative to cAMP agonist control] (inactive)	
COc1ccc(C(=O)c2ccc(Br)cc2)c(OC)c1OC	15.4% (inactive)	
CNc1ccc(/C=C(\CCC(=O)O)c2nc3ccccc3s2)cc1[N+](=O)[O-]	0% [at 17.1 µM, percent relative to cAMP agonist control] (inactive)	
Cc1ccc(NS(=O)(=O)c2cccc3cccnc23)c(Cl)c1	10.4% (inactive)	
CN(C)c1ccc(/C=C(/C(=O)c2ccc(Cl)cc2Cl)n2cncn2)cc1		112 µM (active)
COc1cc(/C=C2\SC(=Nc3ccccc3)N(CCc3c[nH]c4ccccc34)C2=O)ccc1OC(C)C(=O)O (stereo unspecified)	3.49% (inactive)	
CCOc1ccccc1CN(CCc1ccc2c(c1)OCO2)Cc1ccccn1	11.2% [at 17.1 µM, percent relative to cAMP agonist control] (inactive)	
CC(=O)N1CCc2nc3sc(C(=O)c4ccc(F)cc4)c(N)c3c(C(F)(F)F)c2C1	1.58% [at 83.8 µM, percent relative to cAMP agonist control] (inactive)	
COc1cc2cc(Oc3ccc4ccc(=O)oc4c3)c(=O)oc2cc1O	1.41% [at 17.1 µM, percent relative to cAMP agonist control] (inactive)	
CCOC(=O)c1c(CSc2ccccc2)n(C)c2cc(Br)c(OCC(O)CNC(CO)(CO)CO)cc12 (stereo unspecified)		89.1 µM (active)
Cc1cc2nc3c(=O)n(Cc4ccccc4)c(=O)[nH]c3nc2cc1N	16.2% [at 17.1 µM, percent relative to cAMP agonist control] (inactive)	
